Results published in PubChem BioAssay AID449762 (Southern Research Specialized Biocontainment Screening …, 2010).
Out of some 330,000 compounds screened, about 1,900 (0.58%) were called active. Another 4% or so got no clear call; they are omitted. Rule as the data show it: inconclusive = inhibition above about 70% without an active follow-up result; inactive = below that. Only a sample is shown. Potency and affinity values are given separately.

Assay: M. tuberculosis growth inhibition, HTS (AID 449762);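 also: bacterial growth assessed after seven days of incubation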
Conditions: M. tuberculosis H37Rv growth inhibition, 7H9 media; at 25 µM; stronger effect = higher value

SMILES	inhibition
CCC(C)N1CC(=O)N2C(c3ccc(OC)cc3OC)c3[nH]c4ccccc4c3C[C@H]2C1=O (stereo partly drawn)	6.67% (inactive)
CCOc1ccc(OCCC(=O)OCC(=O)NC2CCCC2)cc1	4.34% (inactive)
COc1ccc(-c2csc(NC(C)c3nc4cc(Cl)c(Cl)cc4n3CCCO)n2)cc1 (stereo not drawn)	35.7% (inactive)
CCCn1c(C(C)Nc2nc(-c3ccc(C)cc3)cs2)nc2cc(Cl)c(N3CCCCC3)cc21 (stereo not drawn)	44.2% (inactive)
CCOC(=O)CN1CCC(c2cc(-c3ccc(Cl)cc3)n[nH]2)CC1	0.17% (inactive)
Cc1ccc(CN2CCC(c3cc(-c4cccs4)n[nH]3)CC2)cc1	42.8% (inactive)
COc1ccc(-c2cc(C3CCN(CC(O)C(F)(F)F)CC3)[nH]n2)cc1 (stereo not drawn)	7.78% (inactive)
COc1ccc(OC)c(-c2cc(C3CCN(C(=O)OC(C)(C)C)CC3)[nH]n2)c1	-1.26% (inactive)
CC(C)(C)OC(=O)N1CCC(c2cc(-c3cccs3)n[nH]2)CC1	10.2% (inactive)
COc1ccc(-c2cc(C3CCN(Cc4ccc([N+](=O)[O-])cc4)CC3)[nH]n2)cc1	39.6% (inactive)
CCCCCOc1ccc(CSc2ncn[nH]2)cc1	29.4% (inactive)
COc1cccc(CN2C(=O)C(C)Oc3ccccc32)c1 (stereo not drawn)	-3.69% (inactive)
O=C(CSc1nncc2ccccc12)N1CCOCC1	-0.48% (inactive)
O=C1COc2ccc(S(=O)(=O)CCC(=O)N3CCN(c4ccccc4)CC3)cc2N1	-9.62% (inactive)
O=C(NCCN1CCOCC1)c1ccc(Cl)nc1Cl	-1.1% (inactive)
CN(CCOc1ccccc1)Cc1nc2cc(Cl)ccc2c(=O)[nH]1	58.8% (inactive)
CC(c1nc2ccccc2c(=O)[nH]1)N(C)c1ccc2ccccc2c1 (stereo not drawn)	-13.1% (inactive)
CCC(Sc1nc(C)cc(=O)[nH]1)C(=O)Nc1ccc(Cl)cn1 (stereo not drawn)	-1.49% (inactive)
COc1ccc(CCN(C(=O)c2cccc(F)c2)C2CC(=O)N(c3ccc(OC)cc3)C2=O)cc1 (stereo not drawn)	2.05% (inactive)
CCN(CC(=O)Nc1c(F)cccc1F)C(=O)CCCc1nc2ccccc2c(=O)[nH]1	5.24% (inactive)
Cc1cccc(CCNC(=O)CC2C(=O)NCCN2CC2CCCCC2)n1 (stereo not drawn)	0.82% (inactive)
CCOC(=O)c1c(NC(=O)CSc2nc3ccccc3[nH]2)sc2c1CC(C)(C)NC2(C)C	35.9% (inactive)
CCOC(=O)c1c(NC(=O)CSc2ncccn2)sc2c1CC(C)(C)NC2(C)C	8.68% (inactive)
O=C(O)CC(Cc1ccc(Cl)cc1)C(=O)NCc1ccccc1 (stereo not drawn)	-1.83% (inactive)

SMILES	inhibition
O=C(O)c1cnn(-c2nc(-c3cccc(F)c3)cs2)c1C(F)(F)F	-9.37% (inactive)
CCCNC(=O)c1ccccc1NC(=O)Nc1ccccc1C	-3.01% (inactive)
COc1ccc2cc1Oc1ccc(cc1)CC1c3c(cc(OC)c4c3Oc3cc5c(cc3O4)CCNC5C2)CCN1C (stereo not drawn)	2.26% (inactive)
COc1ccc2cc1Oc1ccc(cc1)C[C@H]1c3cc(c(OC)cc3CCN1C)Oc1c(OC)c(OC)cc3c1[C@H](C2)N(C)CC3	-2.74% (inactive)
COc1ccc(NC(=O)C2CCCO2)cc1Cl (stereo not drawn)	55.9% (inactive)
COc1cc(C(=O)NCCOc2ccc(Cl)cc2)ccc1OCc1c(C)noc1C	-3.72% (inactive)
CCCC(=O)Nc1ccc2c(c1)nc(CN1CCCC1)n2C	-1.98% (inactive)
Cc1cc(C)n2nc(C(=O)OC(C)C(=O)c3ccccc3)nc2n1 (stereo not drawn)	7.53% (inactive)
O=C(NCCCn1ccnc1)c1cc(-c2cccnc2)nc2ccc(Br)cc12	4.38% (inactive)
Cc1ccc(-c2cc(C(=O)NCCCn3ccnc3)c3cc(Br)ccc3n2)o1	4.01% (inactive)
COc1ccc(OCC(O)Cn2c(N)nc3c2c(=O)[nH]c(=O)n3C)cc1 (stereo not drawn)	-6.1% (inactive)
Cc1cc(C(=O)Nc2sc3c(c2C#N)CCC(C(C)(C)C)C3)no1 (stereo not drawn)	-1.37% (inactive)
CC1CCc2sc(-c3n[nH]c(=S)o3)cc2C1 (stereo not drawn)	4.83% (inactive)
Cc1[nH]c(C(=O)N/N=C/c2ccc(C(=O)O)cc2)c(C)c1C(=O)N/N=C/c1ccc(C(=O)O)cc1	2.47% (inactive)
N/C(=N\OC(=O)N1c2ccccc2Sc2ccccc21)c1ccc(Br)cc1	-4.44% (inactive)
CCOC(=O)N1c2ccccc2Sc2ccccc21	10.8% (inactive)
O=C(O)C(Cc1cnc[nH]1)NS(=O)(=O)c1ccc(Cl)cc1 (stereo not drawn)	0.91% (inactive)
CN1CCN(C(=S)c2ccc(N(C)C)cc2)CC1	-4.96% (inactive)
O=[N+]([O-])c1cccc(/C=N/Nc2nccnc2Cl)c1	-0.09% (inactive)
COc1ccc(CN2CCC(N3CC(C)OC(C)C3)CC2)c(OC)c1 (stereo not drawn)	1.06% (inactive)
COc1cc(-c2ccc3oc(-c4ccsc4)c(C#CC4(O)CCCCC4)c3c2)cc(OC)c1OC	51.2% (inactive)
CC(C)n1nnc2c(=O)oc3ccccc3c21	48% (inactive)
CCn1nnc2c(=O)oc3ccccc3c21	28.6% (inactive)
CC1CC(C)CN(C(=O)Cn2nnc(-c3ccc(Br)cc3)n2)C1 (stereo not drawn)	2.83% (inactive)

SMILES	inhibition
CCOC(=O)Cn1c(C)cc(=O)c2cccc(C)c21	16.2% (inactive)
CCOC(=O)Cn1c(=O)cc(C)c2cccc(C)c21	57.9% (inactive)
COc1ccc(CC(=O)NCc2nnc(SCC(=O)Nc3ccccc3)n2C)cc1	4.29% (inactive)
O=C(NCC(=O)N1CCN(c2ccccc2O)CC1)c1ccccc1	7.74% (inactive)
CCCCCCC1CC(CCc2nc(=S)[nH][nH]2)C(=O)O1 (stereo not drawn)	-0.55% (inactive)
O=C(NCC1CCCCC1)c1cccc([N+](=O)[O-])c1	4.44% (inactive)
COC(=O)c1cc(C(=O)NCC2CCCCC2)cc([N+](=O)[O-])c1	-5.46% (inactive)
CCOC(=O)C1(CC2CC2)CCN(Cc2cc(Cl)c(O)c(OC)c2)CC1	-1.14% (inactive)
CCCCn1c(=O)c(C(=O)NCc2ccc(Cl)cc2)c(O)c2ccccc21	13% (inactive)
O=[N+]([O-])c1cc(C(F)(F)F)cc([N+](=O)[O-])c1N1CCCNCC1	-2.74% (inactive)
COc1ccc(N=Nc2ccc(O)c3ncccc23)cc1	64.2% (inactive)
Cc1ccc(N=Nc2ccc(O)c3ncccc23)cc1	63.9% (inactive)
COc1ccc(OCCNC(=O)CCCO)cc1	-4.06% (inactive)
Cc1ccsc1/C=N/NC(=O)c1ccc(Cn2cc(Br)cn2)o1	-7.92% (inactive)
O=C1Nc2cc(C(=O)NCC3CCCO3)ccc2S/C1=C/c1ccccc1F (stereo not drawn)	2.49% (inactive)
COc1ccc(-c2csc(/C(C#N)=C\c3cccc([N+](=O)[O-])c3)n2)cc1	9.75% (inactive)
COc1ccc(-c2csc(/C(C#N)=C\c3ccc(OC)c([N+](=O)[O-])c3)n2)cc1	11.1% (inactive)
C#CC[N+]1(CC#Cc2ccc(C)cc2)CCCCC1	6.8% (inactive)
Cc1ccc(C#CC[N+]2(C)CCCCC2)cc1	-6.71% (inactive)
Cc1ccc(/C=N/Nc2nnc(Cc3ccccc3)c(=O)[nH]2)o1	0.24% (inactive)
CCOc1ccc(-c2cc(N)n(S(=O)(=O)c3cccc4nsnc34)n2)cc1	-2.37% (inactive)
O=C(NCC(c1ccco1)N1CCOCC1)C1CCCCC1 (stereo not drawn)	1.93% (inactive)
Cn1cnc([N+](=O)[O-])c1Sc1ncnc2nc[nH]c12	3.96% (inactive)
O=C(CSc1ncnc2nc[nH]c12)c1ccc([N+](=O)[O-])cc1	-8.27% (inactive)

SMILES	inhibition
COc1ccccc1C(=O)NC(=O)COC(=O)c1nc2nc(C)cc(C)n2n1	-0.8% (inactive)
CCc1cc2c(=O)c(-c3nc4ccccc4n3C)c(C(C)C)oc2c(CN2CCN(C)CC2)c1O	3.5% (inactive)
CCOc1ccccc1NC1=C(Cl)C(=O)N(c2ccc(OC)cc2)C1=O	-6.27% (inactive)
COc1ccc(N2C(=O)C(Cl)=C(Nc3ccccc3OC)C2=O)cc1	-3.72% (inactive)
O=S(=O)(c1ccc2ccccc2c1)N1CCN(CCO)CC1	4.19% (inactive)
Cc1ccc(S(=O)(=O)N(CC(=O)c2ccc(Cl)cc2)C(=O)N2CCN(C)CC2)cc1	-5.16% (inactive)
COc1cccc(CC(NC(C)=O)C(=O)NC2CCN(S(=O)(=O)c3cccc4ccccc34)CC2)c1 (stereo not drawn)	1.8% (inactive)
COC(=O)c1ccc(NC(=O)CSCc2ccccc2C)cc1	21.9% (inactive)
CCOc1ccccc1N1CCN(C(=O)c2cn(CC3CCCCC3)nn2)CC1	53.5% (inactive)
Cc1cccc(C)c1OCc1cc(C(=O)N2CCN(c3ccccc3)CC2C)no1 (stereo not drawn)	61.7% (inactive)
Cc1ccnc(NC(=O)c2ccc(Cl)c(NC(=O)c3ccccc3C)c2)c1	-1.18% (inactive)
O=C(Nc1ccon1)Nc1cccc(Cl)c1Cl	-8.3% (inactive)
Cc1cc(C(=O)Nc2nc3ccc(S(C)(=O)=O)cc3s2)c(C)o1	-11.6% (inactive)
Cc1ccc2cc(C(c3nnnn3CC3CCCO3)N3CCc4ccccc4C3)c(=O)[nH]c2c1 (stereo not drawn)	11.1% (inactive)
NS(=O)(=O)c1ccc(N=Nc2ccc(O)c3ncccc23)cc1	-1.88% (inactive)
Nc1ccc(N=Nc2ccccc2)c2ccccc12	-11.4% (inactive)
CCCC(=O)Nc1nnc(S(=O)(=O)N(CC)c2ccc(OC)cc2)s1	6.35% (inactive)
O=c1[nH]c2ccccc2nc1Cc1ccc([N+](=O)[O-])cc1	1.98% (inactive)
Cc1nn(C(C)C(=O)N2CCCC2)c(=O)c2nn(-c3ccccc3)c(C)c12 (stereo not drawn)	4.45% (inactive)
Cc1cc(-c2ccccc2)cc(C)[n+]1Cc1ccccc1	4.78% (inactive)
O=C([O-])c1cc(-c2ccccc2)cc(-c2ccccc2)[n+]1Cc1ccccc1	2.25% (inactive)
